Assay [1] concerns the target Rho-associated protein kinase 1 (Homo sapiens) (UniProt Q13464). As to conditions: at 1 µM.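 Further: reported values are mean percent inhibition of ROCK1.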
Assay [2] concerns the target Rho-associated protein kinase 2 (Homo sapiens) (UniProt O75116). As to conditions: at 0.1 µM.
The target is the same in assay [3]. As to conditions: at 1 µM.
For assay [4], the target named is Ribosomal protein S6 kinase alpha-1 (Homo sapiens) (UniProt Q15418). The following applies: at 0.1 µM.
Ribosomal protein S6 kinase alpha-1 (Homo sapiens), sequence (Q15418 whole entry): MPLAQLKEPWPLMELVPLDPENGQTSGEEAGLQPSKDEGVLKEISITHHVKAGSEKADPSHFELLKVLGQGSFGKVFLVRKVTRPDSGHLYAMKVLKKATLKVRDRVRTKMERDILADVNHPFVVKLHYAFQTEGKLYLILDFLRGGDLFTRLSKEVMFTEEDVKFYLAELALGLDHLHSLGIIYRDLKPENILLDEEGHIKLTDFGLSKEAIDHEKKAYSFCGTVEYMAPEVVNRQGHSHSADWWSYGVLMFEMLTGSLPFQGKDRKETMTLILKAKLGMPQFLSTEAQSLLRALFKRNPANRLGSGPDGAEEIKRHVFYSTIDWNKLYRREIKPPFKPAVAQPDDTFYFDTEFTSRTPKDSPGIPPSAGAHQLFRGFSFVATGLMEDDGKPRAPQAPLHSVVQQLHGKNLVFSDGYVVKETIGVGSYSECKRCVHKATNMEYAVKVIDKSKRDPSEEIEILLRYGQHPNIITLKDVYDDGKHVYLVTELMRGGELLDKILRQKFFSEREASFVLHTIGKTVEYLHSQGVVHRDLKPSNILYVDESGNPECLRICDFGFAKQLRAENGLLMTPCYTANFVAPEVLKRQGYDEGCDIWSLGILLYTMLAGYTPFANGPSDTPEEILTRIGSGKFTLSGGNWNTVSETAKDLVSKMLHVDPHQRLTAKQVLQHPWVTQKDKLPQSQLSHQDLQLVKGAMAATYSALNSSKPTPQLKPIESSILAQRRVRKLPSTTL
Assay [5] shares this target. As to conditions: at 1 µM.
In assay [6] the target is Ribosomal protein S6 kinase alpha-3 (Homo sapiens) (UniProt P51812). As to conditions: at 0.1 µM.
Assay [7] has the same target. As to conditions: at 1 µM.
For assay [8], the target named is Ribosomal protein S6 kinase alpha-2 (Homo sapiens) (UniProt Q15349). The following applies: at 0.1 µM.
Ribosomal protein S6 kinase alpha-2 (Homo sapiens), sequence (Q15349 whole entry): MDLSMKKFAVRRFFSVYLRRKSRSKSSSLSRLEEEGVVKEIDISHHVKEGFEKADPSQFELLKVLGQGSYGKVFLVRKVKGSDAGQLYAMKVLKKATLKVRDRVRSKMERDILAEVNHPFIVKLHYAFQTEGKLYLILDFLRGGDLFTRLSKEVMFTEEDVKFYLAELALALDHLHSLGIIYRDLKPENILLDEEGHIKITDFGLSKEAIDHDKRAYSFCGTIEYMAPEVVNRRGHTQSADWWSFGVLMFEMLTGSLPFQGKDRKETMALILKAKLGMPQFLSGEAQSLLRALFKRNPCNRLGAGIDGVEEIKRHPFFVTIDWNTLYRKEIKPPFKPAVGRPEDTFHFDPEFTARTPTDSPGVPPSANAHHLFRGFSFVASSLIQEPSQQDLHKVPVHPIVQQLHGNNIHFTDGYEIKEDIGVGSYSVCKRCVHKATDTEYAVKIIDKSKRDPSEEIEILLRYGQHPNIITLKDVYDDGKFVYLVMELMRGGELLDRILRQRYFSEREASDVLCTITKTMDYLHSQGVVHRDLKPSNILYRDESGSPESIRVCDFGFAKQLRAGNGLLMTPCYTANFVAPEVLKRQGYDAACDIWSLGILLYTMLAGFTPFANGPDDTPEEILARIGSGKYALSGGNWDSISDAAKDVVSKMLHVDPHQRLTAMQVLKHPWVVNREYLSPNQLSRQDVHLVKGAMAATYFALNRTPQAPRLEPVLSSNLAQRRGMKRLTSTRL
Assay [9] shares this target. As to conditions: at 1 µM.
In assay [10] the target is Ribosomal protein S6 kinase alpha-6 (Homo sapiens) (UniProt Q9UK32). The following applies: at 0.1 µM.
Ribosomal protein S6 kinase alpha-6 (Homo sapiens), sequence (Q9UK32 whole entry): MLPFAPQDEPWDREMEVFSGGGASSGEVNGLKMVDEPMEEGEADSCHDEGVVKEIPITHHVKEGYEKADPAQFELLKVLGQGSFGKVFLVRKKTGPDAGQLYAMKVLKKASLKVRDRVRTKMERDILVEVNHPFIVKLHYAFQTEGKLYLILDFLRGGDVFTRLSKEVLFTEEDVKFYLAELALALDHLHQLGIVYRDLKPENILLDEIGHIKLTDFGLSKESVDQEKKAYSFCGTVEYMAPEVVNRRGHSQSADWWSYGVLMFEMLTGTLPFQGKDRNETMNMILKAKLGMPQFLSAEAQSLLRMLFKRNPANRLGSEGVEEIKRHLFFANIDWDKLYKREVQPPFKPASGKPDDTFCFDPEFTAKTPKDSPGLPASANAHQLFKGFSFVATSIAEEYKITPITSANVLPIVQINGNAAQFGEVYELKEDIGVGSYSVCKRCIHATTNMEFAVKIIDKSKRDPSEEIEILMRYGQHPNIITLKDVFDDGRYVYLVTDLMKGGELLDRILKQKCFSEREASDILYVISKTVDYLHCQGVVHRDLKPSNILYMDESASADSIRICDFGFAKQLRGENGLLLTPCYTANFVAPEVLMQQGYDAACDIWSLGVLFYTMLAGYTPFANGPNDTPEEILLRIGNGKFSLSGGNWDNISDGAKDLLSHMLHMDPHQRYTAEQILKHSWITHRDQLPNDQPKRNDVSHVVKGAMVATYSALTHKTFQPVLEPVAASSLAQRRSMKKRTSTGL
For assay [11] the target is unchanged. The following applies: at 1 µM.
In assay [12] the target is T1, Serine/threonine-protein kinase Sgk1 (Homo sapiens) (UniProt O00141).
T1 sequence (whole entry): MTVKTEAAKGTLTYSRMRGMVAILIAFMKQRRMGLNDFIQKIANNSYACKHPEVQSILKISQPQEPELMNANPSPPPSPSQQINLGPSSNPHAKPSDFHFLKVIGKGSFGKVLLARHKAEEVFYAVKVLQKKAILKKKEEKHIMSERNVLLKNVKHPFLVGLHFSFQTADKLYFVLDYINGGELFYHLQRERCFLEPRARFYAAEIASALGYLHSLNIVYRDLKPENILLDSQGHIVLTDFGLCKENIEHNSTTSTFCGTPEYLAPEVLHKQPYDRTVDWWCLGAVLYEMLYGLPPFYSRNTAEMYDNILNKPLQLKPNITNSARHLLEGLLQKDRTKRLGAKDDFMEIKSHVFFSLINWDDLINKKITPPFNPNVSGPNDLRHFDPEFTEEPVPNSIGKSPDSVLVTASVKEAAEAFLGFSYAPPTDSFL
As to conditions: at 0.1 µM.

Assay [13] deals with T1, Serine/threonine-protein kinase Sgk1 (Homo sapiens). As to conditions: at 1 µM.
In assay [14] the target is T2, Serine/threonine-protein kinase Sgk2 (Homo sapiens) (UniProt Q9HBY8).
T2 sequence (whole entry): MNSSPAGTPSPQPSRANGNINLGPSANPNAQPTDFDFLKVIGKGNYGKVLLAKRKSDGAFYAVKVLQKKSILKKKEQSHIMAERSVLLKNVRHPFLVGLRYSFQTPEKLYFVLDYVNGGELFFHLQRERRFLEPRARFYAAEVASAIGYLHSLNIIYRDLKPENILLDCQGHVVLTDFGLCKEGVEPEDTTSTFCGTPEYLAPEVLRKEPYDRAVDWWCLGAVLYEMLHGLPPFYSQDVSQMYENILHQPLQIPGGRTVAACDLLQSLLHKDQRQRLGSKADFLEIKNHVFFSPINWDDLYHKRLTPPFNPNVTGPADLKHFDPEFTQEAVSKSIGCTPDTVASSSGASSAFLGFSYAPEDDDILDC
The following applies: at 0.1 µM.

Assay [15] concerns the target T2, Serine/threonine-protein kinase Sgk2 (Homo sapiens). The following applies: at 1 µM.
Assay [16] addresses T3, Serine/threonine-protein kinase Sgk3 (Homo sapiens) (UniProt Q96BR1).
T3 sequence (whole entry): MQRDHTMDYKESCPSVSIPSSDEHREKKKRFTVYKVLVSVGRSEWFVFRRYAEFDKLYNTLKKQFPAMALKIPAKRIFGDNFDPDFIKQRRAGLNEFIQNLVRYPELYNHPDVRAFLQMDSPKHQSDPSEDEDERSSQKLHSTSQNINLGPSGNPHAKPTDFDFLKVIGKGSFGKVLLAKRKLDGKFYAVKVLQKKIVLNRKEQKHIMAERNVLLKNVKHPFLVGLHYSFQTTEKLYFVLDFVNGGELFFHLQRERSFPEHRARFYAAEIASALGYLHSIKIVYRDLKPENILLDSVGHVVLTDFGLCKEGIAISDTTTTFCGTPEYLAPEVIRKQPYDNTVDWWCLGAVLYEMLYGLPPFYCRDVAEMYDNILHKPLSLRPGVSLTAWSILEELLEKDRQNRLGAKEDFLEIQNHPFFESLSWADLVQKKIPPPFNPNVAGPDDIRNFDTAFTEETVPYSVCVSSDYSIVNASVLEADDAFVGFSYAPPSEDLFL
As to conditions: at 0.1 µM.

Assay [17] has as its target T3, Serine/threonine-protein kinase Sgk3 (Homo sapiens). The following applies: at 1 µM.
For assay [18], the target named is 5'-AMP-activated protein kinase catalytic subunit alpha-1 (Homo sapiens) (UniProt Q13131). As to conditions: at 0.1 µM.
Assay [19] has the same target. As to conditions: at 1 µM.
Assay [20] concerns the target 5'-AMP-activated protein kinase catalytic subunit alpha-2 (Homo sapiens) (UniProt P54646). The following applies: at 0.1 µM.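 Further: mean inhibition measured on the AMPK complex of alpha2, beta1 and gamma1 subunits.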

Rho-associated protein kinase 1 (Homo sapiens), sequence (Q13464 2-1354 limits assumed): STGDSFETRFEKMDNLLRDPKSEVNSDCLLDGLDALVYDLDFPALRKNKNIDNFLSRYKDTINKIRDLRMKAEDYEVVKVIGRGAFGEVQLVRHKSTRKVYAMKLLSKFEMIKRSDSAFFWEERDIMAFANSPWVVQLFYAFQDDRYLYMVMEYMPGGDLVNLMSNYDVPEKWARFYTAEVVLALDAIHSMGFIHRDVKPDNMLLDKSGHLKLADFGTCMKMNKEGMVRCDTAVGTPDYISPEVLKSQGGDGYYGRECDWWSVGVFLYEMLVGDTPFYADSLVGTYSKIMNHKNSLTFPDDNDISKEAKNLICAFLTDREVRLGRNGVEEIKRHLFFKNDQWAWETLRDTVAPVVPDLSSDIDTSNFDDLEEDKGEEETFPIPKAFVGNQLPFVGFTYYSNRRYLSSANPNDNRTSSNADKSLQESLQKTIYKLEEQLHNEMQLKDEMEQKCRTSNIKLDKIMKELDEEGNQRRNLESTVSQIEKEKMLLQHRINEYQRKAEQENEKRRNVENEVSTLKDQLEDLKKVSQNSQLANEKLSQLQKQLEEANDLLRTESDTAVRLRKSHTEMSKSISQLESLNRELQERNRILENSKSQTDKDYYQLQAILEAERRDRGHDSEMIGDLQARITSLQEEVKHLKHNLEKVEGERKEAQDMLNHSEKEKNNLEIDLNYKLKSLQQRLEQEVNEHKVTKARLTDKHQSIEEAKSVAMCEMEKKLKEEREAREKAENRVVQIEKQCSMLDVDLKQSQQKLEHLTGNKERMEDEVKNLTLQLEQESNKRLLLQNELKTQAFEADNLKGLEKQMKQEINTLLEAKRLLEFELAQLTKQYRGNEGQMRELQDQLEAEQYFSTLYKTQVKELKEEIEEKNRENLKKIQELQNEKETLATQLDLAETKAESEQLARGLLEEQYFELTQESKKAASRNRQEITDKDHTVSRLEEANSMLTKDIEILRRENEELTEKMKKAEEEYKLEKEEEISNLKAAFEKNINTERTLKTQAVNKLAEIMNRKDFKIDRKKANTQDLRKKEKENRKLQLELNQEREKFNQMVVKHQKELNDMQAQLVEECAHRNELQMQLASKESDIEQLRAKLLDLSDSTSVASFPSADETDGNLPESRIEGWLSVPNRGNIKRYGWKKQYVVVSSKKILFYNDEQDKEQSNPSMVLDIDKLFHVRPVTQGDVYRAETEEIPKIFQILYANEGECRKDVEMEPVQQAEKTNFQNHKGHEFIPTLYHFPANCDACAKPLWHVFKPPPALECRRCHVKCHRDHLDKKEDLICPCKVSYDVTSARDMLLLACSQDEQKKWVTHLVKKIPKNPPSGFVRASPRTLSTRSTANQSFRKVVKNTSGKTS
Rho-associated protein kinase 2 (Homo sapiens), sequence (O75116 whole entry, looked up): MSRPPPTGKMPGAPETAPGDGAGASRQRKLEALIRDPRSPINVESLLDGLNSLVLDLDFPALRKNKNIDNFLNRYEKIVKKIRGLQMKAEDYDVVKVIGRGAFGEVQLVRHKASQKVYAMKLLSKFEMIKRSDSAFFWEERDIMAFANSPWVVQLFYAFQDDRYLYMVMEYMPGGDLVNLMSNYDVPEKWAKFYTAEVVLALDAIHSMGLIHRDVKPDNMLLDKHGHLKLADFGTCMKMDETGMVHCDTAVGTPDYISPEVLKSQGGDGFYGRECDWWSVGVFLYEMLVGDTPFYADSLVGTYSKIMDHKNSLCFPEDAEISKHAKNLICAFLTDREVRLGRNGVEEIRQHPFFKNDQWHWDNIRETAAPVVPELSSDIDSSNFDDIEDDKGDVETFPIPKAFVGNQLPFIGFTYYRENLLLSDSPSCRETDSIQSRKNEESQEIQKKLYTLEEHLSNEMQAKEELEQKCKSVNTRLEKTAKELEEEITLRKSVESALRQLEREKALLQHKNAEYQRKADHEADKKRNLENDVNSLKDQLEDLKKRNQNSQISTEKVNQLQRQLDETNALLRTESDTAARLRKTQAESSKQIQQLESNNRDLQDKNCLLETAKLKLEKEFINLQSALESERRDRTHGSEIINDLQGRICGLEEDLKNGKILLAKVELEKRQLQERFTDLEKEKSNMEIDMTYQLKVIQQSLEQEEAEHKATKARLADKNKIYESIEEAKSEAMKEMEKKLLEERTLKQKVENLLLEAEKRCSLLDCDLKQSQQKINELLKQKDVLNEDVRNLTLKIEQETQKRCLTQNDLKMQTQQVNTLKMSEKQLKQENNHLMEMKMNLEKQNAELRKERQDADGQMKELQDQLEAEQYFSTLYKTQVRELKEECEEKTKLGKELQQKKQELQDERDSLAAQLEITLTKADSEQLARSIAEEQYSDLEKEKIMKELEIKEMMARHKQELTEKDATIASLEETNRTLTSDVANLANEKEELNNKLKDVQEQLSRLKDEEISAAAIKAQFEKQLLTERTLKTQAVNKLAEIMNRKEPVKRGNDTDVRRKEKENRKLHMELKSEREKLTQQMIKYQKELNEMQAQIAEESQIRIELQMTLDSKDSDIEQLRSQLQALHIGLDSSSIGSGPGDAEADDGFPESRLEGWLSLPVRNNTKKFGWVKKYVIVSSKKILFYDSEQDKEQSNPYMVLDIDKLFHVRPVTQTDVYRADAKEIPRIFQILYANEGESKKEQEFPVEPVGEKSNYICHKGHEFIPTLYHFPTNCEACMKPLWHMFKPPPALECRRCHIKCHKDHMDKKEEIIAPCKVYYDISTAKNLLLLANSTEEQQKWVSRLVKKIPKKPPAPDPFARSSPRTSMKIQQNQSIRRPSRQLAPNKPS

Regarding `C[C@@H](Oc1cc(-n2cnc3ccc(OCC4CCN(C)CC4)cc32)sc1C(N)=O)c1ccccc1C(F)(F)F`, the inhibition in assay [1] is 12%; in assay [2], 1.51%; in assay [3] it was 12%; in assay [4], 5.1%; in assay [5], 32.7%; in assay [6], 11.8%. The inhibition in assay [7] was 52%; in assay [8], 3.14%; in [9], 30.9%; in assay [10] it was 13.2%; in assay [11], 54.9%; in [12] it was 0.5%. The inhibition in [13] was 2.02%; in [14] it was -2.58%; in assay [15], -0.14%; in assay [16], -1.97%; in assay [17] it was -2.55%; in [18] it was 5.76%. For the same compound, the inhibition in assay [19] stood at 32.6%; in assay [20], 2.88%.
Turning to `O=C1Nc2ccc(-c3cccnc3)cc2C1=Cc1cc(Br)c(O)c(Br)c1`, the inhibition in assay [1] stood at 4.77%; in assay [2], 2.87%; in assay [3], 7.43%; in assay [4], 2.15%; in assay [5], 2.73%; in assay [6], 0.76%. For the same compound, the inhibition in assay [7] is -1.29%; in [8], 1.03%; in assay [9] it was 3.66%; in [10], 1.69%; in assay [11], 5.51%; in assay [12], 3.01%. Besides, the inhibition in assay [13] stood at 3.05%; in assay [14] it was 1.63%; in [15], 6.41%; in [16], 3.1%; in [17], 2%; in assay [18], 3.07%. Besides, the values for the inhibition in assay [19] and in assay [20] were 3.3% and 2.54%, respectively.
In the case of `COC(=O)Nc1nc2cc(Oc3ccc(NC(=O)Nc4cccc(Br)c4)cc3)ccc2[nH]1`, the inhibition came out at 7.16% in assay [1]; 3.44% in [2]; 6.83% in assay [3]; 1.44% in assay [4]; 1.53% in assay [5]; 1.69% in assay [6]. Further, the inhibition in assay [7] stood at 0.56%; in assay [8], 1.65%; in [9], 2.4%; in assay [10] it was 1.97%; in assay [11], 1.35%; in [12], 4.42%. Further, the inhibition came to 6.16% in [13]; 2.07% in [14]; 3.07% in [15]; 2.77% in [16]; 3.45% in assay [17]; 2.86% in assay [18]. In addition, the inhibition in [19] came to 2.58%; in assay [20], 0.56%.
On to `Cc1ccc(Nc2ccnc(Nc3cccc(C(N)=O)c3)n2)cc1O`, for which the inhibition came out at 5.78% in [1]; 4.11% in assay [2]; 13.6% in [3]; 2.41% in [4]; 3.62% in assay [5]; 1.82% in assay [6]. The inhibition is 2.23% in assay [7]; 1.81% in assay [8]; 3.37% in assay [9]; 2.28% in assay [10]; 7.33% in assay [11]; 1.93% in assay [12]. For the same compound, the inhibition in assay [13] amounted to 4.05%; in [14], 5.55%; in assay [15] it was 3.06%; in assay [16], 1.32%; in assay [17], 3.83%; in assay [18], 2.46%. The inhibition worked out at 6.79% in assay [19] and 1.35% in assay [20].
For the compound `NS(=O)(=O)c1cccc(Nc2cc(-c3ccc(F)cc3)n[nH]2)c1`, the inhibition in assay [1] worked out at 3.34%; in [2] it was 3.4%; in [3] it was 8.75%; in [4] it was 3.22%; in assay [5] it was 7.2%; in [6], 2.09%. The inhibition in assay [7] is 5.61%; in [8], 2.21%; in assay [9], 4.15%; in assay [10], 1.89%; in assay [11] it was 4.03%; in assay [12], 3.81%. For the same compound, the inhibition in [13] was found to be 7.2%; in [14], 3.76%; in [15], 8.09%; in [16] it was 3.81%; in assay [17], 7.42%; in [18], 3.82%. The inhibition is 14.4% in [19] and 2.4% in assay [20].
As to `COC(=O)c1cncc(/C=C/c2c(C)cc(O)cc2C)c1`, the inhibition came out at 1.27% in assay [1]; 3.8% in [2]; 5.21% in assay [3]; 2.26% in assay [4]; 4.95% in [5]; 1.3% in [6]. Also, the inhibition in [7] was determined as 2.62%; in [8], 2.03%; in assay [9], 2.47%; in [10], 1.66%; in assay [11], 6.87%; in assay [12], 3.1%. The inhibition in assay [13] amounted to 4.65%; in [14], 3.28%; in [15], 2.28%; in assay [16], 2.89%; in assay [17], 4.83%; in [18], 2.38%. Further, the inhibition in assay [19] was determined as 5.18%; in assay [20], 0.21%.

As a reminder, the inhibition is the change of the read-out against control, counted positive when it falls.
